Screens from PubChem BioAssay.
Many of the other results were omitted from the sample, so hits are more common in it than they were.
HDAC3 inhib = human HDAC3 inhibition; recombinant HDAC3, fluorogenic peptide/trypsin coupled, fluorescence; O15379; AID 2718; 0.15% of 320,000 active; inhibition, % at 8.3 µM; in the data active = inhibition above about 26%, passing the limit was not always enough; inconclusive = no clear call, values can overlap the other calls
ERp5 inh = inhibitors of human ERp5. ERp5 insulin aggregation, absorbance 650 nm, 90 min. inhibition, % at 9.99 µM. 0.05% of 350,000 active;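 active = mean replicate inhibition above about 25%, with every replicate also reaching it, limit read from the data, passing the limit was not always enough; inconclusive = only one of those two criteria met; inactive = neither criterion met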
Target sequence (Q15084 whole entry, looked up): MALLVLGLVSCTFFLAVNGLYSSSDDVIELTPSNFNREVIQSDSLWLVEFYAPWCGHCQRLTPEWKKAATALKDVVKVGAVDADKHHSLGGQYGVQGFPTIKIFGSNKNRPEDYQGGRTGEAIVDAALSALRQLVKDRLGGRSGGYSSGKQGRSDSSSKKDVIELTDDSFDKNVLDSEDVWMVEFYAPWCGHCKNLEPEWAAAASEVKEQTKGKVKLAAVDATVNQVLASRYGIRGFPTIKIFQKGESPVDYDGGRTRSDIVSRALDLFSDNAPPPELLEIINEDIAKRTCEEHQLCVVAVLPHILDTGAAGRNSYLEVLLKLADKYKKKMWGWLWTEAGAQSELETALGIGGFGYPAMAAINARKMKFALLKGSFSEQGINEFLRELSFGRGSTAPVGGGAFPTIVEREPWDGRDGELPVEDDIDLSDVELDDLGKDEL
SIRT5 block = sirtuin-5 (human) deacylase inhibition | Q9NXA8 | 1.1% of 330,000 active | Purified SirT5, succinyl-peptide AMC, trypsin-coupled fluorescence | inhibition, % at 15 µM; in the data active = inhibition above about 15%; inconclusive = no clear call, values can overlap the other calls
PDI inh = PDI (human) enzyme inhibition. P07237. PDI insulin aggregation turbidity, A650, 90 min. inhibition, % at 10 µM. 0.052% of 350,000 active. AID 588391;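 active = mean inhibition across replicates of 30% or more, whatever share of single replicates reach that level; inconclusive = mean inhibition below 30% while every single replicate reaches 30%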
ERAP1 HTS inh = blocks human ERAP1 aminopeptidase activity; Q9NZ08; recombinant ERAP1, Leu-AMC fluorescence, 60 min; inhibition, % at 10.7 µM; 0.15% of 340,000 active; AID 652197;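 active = mean replicate inhibition of at least 30%, or all replicates individually reaching that 30% level; inactive = mean below 30% and not every replicate reaching it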;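 note: 0% = neutral control wells and 100% = L-leucinethiol positive control wells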
Starred values were filed as active, the others as inactive; ? = inconclusive; . = not tested or not shown; ! = not active in a repeat.

SMILES	HDAC3 inhib	ERp5 inh	SIRT5 block	PDI inh	ERAP1 HTS inh
C[C@H]1CN([C@@H](C)CO)S(=O)(=O)c2ccc(C#CC3CC3)cc2O[C@@H]1CN(C)Cc1ccc(F)cc1	.	5.6	18.5*	.	-0.2
C[C@@H]1CN([C@@H](C)CO)C(=O)c2ccccc2-c2ccccc2CO[C@H]1CN(C)S(=O)(=O)c1ccc(C#N)cc1	.	-0.6	0.3	.	0.0
COc1ccc(NC(=O)Nc2ccc3c(c2)CC(=O)N([C@H](C)CO)C[C@@H](C)[C@H](CN(C)Cc2ccc(C(=O)Nc4ccccc4N)cc2)O3)cc1	.	2.6	0.1	.	3.7
CC1=C(C(=O)N(C(C)C)C(C)C)CC(CC(=O)NCCCN(C)C)C(=O)N1CCC1=CCCCC1 (stereo not drawn)	.	-4.4	22.6*	.	-7.9
C[C@@H]1CCCCO[C@@H](CN(C)C(=O)CCC(F)(F)F)[C@H](C)CN([C@@H](C)CO)C(=O)c2cc(NC(=O)NC3CCCCC3)ccc2O1	.	-3.6	3.1	.	0.5
C[C@H]1CN([C@@H](C)CO)C(=O)c2cccc(NS(=O)(=O)c3ccc(F)cc3)c2O[C@@H]1CN(C)C(=O)Nc1ccc(F)cc1	.	-7.3	-2.9	.	-1.8
C=CC[C@@H](CC(=O)N[C@@H](CO)Cc1ccccc1)C(=O)N[C@@H](COC(=O)[C@H](CC=C)CC(=O)OC(C)(C)C)Cc1c[nH]c2ccccc12	39.4*	6.1	-1.2	0.2	-1.4
CC(=Cc1ccccc1)C=C1SC(=S)N(CCCC(=O)Nc2ccc(C(=O)O)c(O)c2)C1=O	.	-1.5	60.2*	6.6	8.5
CCN(C(=O)c1cc2c(=O)n3cccc(C)c3nc2n1CCCOC)C1CCCCC1	-9.1	2.3	-1.0	1.5	50.3*
C[C@H]1CN=C(Nc2ccccc2)N1CCCC1CCCC1	0.0	-1.1	-5.0	1.0	-2.1
CCn1c(SCC(=O)NC2CCCCC2)nc2ccccc2c1=O	6.3	-1.8	0.0	-1.1	54.7*
COc1ccc(S(=O)(=O)N2CCOCC2)cc1NC(=O)CSc1n[nH]c(C(C)C)n1	-2.7	3.9	20.1*	-2.7	1.2
CN(Cc1ccccc1)C(=O)c1nc2ccccn2c1CN1CCC(N2CCOCC2)CC1	-0.7	-6.3	15.0*	-2.2	-4.4
CCOc1cccc(N)c1	-4.0	.	.	.	.
CCCN(CCC)Cc1c(C(=O)N/N=C/C(C)=C\c2ccccc2)nnn1-c1nonc1N	3.7	-3.0	16.4*	-0.7	1.6
CC(C)CC#Cc1ccc2c(c1)O[C@@H](CN(C)C(=O)C1CCCCC1)[C@@H](C)CN([C@H](C)CO)S2(=O)=O	.	4.0	22.0*	.	-2.5
C[C@@H]1CN([C@@H](C)CO)C(=O)c2cc(NC(=O)Nc3ccc(F)cc3)ccc2O[C@@H](C)CCCCO[C@@H]1CN(C)C(=O)C1CCCCC1	.	2.0	7.4	.	2.0
O=C(NCCNC(=O)Oc1cccc2ccccc12)Oc1cccc2ccccc12	.	-10.3	25.5*	-11.8	-0.1
CC1=C(C(=O)N(C(C)C)C(C)C)CC(CC(=O)NCCN2CCOCC2)C(=O)N1CCCN1CCCC1=O (stereo not drawn)	.	3.9	16.3*	.	-0.6
COc1cc(NC(=S)N2CCN(Cc3ccccc3)CC2)cc(OC)c1	2.3	.	.	4.6	.
COc1ccccc1-c1cccc([C@@H]2C[C@H]3[C@H](CON3C)CN2C(=O)CCc2ccccc2)c1	.	-13.8	16.8*	-1.9	0.3
C=CC[C@@H](CC(=O)N[C@H](CO)Cc1ccccc1)C(=O)N[C@H](C)COC(=O)[C@@H](CC=C)CC(=O)OC(C)(C)C	-0.7	3.9	.	-5.4	.
C[C@H](CO)N1C[C@H](C)[C@H](CN(C)Cc2ccccc2)Oc2ncc(C#CCN(C)C)cc2C1=O	.	6.3	18.6*!	.	-2.7
Cc1nc(N)nc(N)c1-c1ccc(Cl)c(Cl)c1	.	-1.7	.	16.0	-6.4
Cc1noc(C)c1NC(=O)Nc1ccc2c(c1)C(=O)N([C@@H](C)CO)C[C@@H](C)[C@@H](CN(C)Cc1ccccc1)OCCCC[C@H](C)O2	.	2.1	2.7	.	-0.9
SMILES	HDAC3 inhib	ERp5 inh	SIRT5 block	PDI inh	ERAP1 HTS inh
COc1ccc(NC(=O)Nc2cccc3c2O[C@H](CN(C)C)[C@@H](C)CN([C@@H](C)CO)C3=O)cc1	.	5.1	-3.5	.	1.3
CC1=C(C(=O)N(C(C)C)C(C)C)CC(CC(=O)NC2CCCCC2)C(=O)N1CCCN1CCCC1=O (stereo not drawn)	.	-6.7	32.9*	.	-4.6
Cc1ccc(S(=O)(=O)N(C)C[C@H]2Oc3ncc(-c4ccncc4)cc3C(=O)N([C@@H](C)CO)C[C@@H]2C)cc1	.	-7.7	32.5*	.	0.0
COc1ccc(/C=C(\C#N)C(=O)NCc2cccnc2)cc1OC	-1.1	10.9	0.6	1.5	63.5*
CC(C)NC(=O)N(C)C[C@@H]1Oc2c(NS(=O)(=O)c3cn(C)cn3)cccc2C(=O)N([C@@H](C)CO)C[C@H]1C	.	2.1	10.9	.	-0.3
Nc1ccc(-c2nc3ccc(N)cc3[nH]2)cc1	-245.2	0.0	-14.8	-10.3	-3.7
COc1cccc(C(=O)Oc2ccc(/C=N/NC(=O)c3ccncc3)cc2OC)c1	-1.6	2.5	21.2*	2.5	-1.7
O=C(O)CCN1C(=O)/C(=C\c2cccc(OCC(=O)Nc3ccc(Cl)cc3)c2)SC1=S	3.9	3.1	1.5	-9.6	-1.9
C[C@@H]1CN([C@H](C)CO)S(=O)(=O)c2ccc(/C=C/c3ccccc3)cc2O[C@H]1CN(C)Cc1ccc(C(=O)O)cc1	.	-7.1	?	.	-0.1
CC(C)(CO)NC(=S)NCc1ccco1	-0.7	-0.4	30.1*	1.2	.
O=C(Nc1ccc2c(c1)[C@H]1C[C@@H](CC(=O)N3CCOCC3)O[C@@H](CO)[C@H]1O2)Nc1ccccc1F	.	3.9	2.0	.	-1.3
COc1ccccc1CNC(=O)C[C@H]1CC[C@H](NC(=O)CN(C)C)[C@@H](CO)O1	.	2.1	-1.5	.	2.7
CS(=O)(=O)c1ccc(N)c(SSc2cc(S(C)(=O)=O)ccc2N)c1	10.7	-6.5	.	2.7	38.9*
C[C@H](CO)N1C[C@H](C)[C@@H](CN(C)S(C)(=O)=O)Oc2ccc(NC(=O)CCN3CCOCC3)cc2C1=O	.	3.5	23.4*!	10.6	10.9
CC(=O)OC(COC1C[C@@H]2CC[C@@]1(C)C2(C)C)C[N+]1(C)CCCCC1 (stereo partly drawn)	-6.7	5.4	-5.3	1.8	99.7*
Cc1ccc(CSc2nc3nc(C)cc(C)n3n2)cc1	-8.8	2.6	-2.1	12.2	-2.8
